Reference: PubChem BioAssay (EPA / NIEHS)
Where “and” joins values, the source holds several entries; their conditions need not be identical. Equal values may be shown once. Inconclusive results are not listed. A structure can be active in one record and inactive in another. Calls of active or inactive are those of the source. How the source made its calls, unless noted: active means hit-call score of the fitted dose curve at least 0.9, where 1 is the maximum; inconclusive means response in the unintended direction; inactive means score below 0.9.

Tests used:
[1] = target: Estrogen receptor beta (Homo sapiens) (UniProt Q92731); experiment: OT_ER_ERbERb_1440: Odyssey Thera (OT) 24-hour HEK293T Protein-Complementation Assay for Estrogen Receptor-beta/-beta Homodimer (AID 2283380);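 further: fluorescence gain from ER beta LBD homodimer complementation read by laser scanning cytometry; scored as signal increase over DMSO baseline for both agonists and antagonists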
Sequence of Estrogen receptor beta (Homo sapiens) (Q92731 whole entry, looked up, the tested form may be a part): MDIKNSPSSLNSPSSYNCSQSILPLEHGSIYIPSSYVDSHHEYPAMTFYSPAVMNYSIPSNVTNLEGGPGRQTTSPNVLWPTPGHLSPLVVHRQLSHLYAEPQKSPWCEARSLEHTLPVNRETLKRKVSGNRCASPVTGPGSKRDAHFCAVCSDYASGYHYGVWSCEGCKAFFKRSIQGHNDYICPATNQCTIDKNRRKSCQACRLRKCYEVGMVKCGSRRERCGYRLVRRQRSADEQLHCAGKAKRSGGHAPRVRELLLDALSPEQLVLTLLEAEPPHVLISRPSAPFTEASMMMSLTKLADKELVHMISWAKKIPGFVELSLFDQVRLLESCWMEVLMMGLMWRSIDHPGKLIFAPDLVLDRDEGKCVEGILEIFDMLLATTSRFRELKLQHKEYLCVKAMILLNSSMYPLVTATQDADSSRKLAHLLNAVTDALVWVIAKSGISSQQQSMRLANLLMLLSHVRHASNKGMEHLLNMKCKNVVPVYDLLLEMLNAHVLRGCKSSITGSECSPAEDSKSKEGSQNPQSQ
How it was run: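 HEK293T cells stably expressing human ER-beta LBD (aa 310-547) PCA homodimer pair, dosed 24 h; formaldehyde-fixed, Draq5-stained. Readout: increase in nuclear (agonist) or nuclear plus cytoplasmic (antagonist) fluorescence intensity versus DMSO, gain-of-signal fitting.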

[2] = target: Estrogen receptor (Homo sapiens) (UniProt P03372); experiment: OT_ERa_GFPERaERE_0120: Odyssey Thera (OT) 2-hour HeLa Transcription Induction Assay for Estrogen Receptor (AID 2283382)
Sequence of Estrogen receptor (Homo sapiens) (P03372 whole entry, looked up): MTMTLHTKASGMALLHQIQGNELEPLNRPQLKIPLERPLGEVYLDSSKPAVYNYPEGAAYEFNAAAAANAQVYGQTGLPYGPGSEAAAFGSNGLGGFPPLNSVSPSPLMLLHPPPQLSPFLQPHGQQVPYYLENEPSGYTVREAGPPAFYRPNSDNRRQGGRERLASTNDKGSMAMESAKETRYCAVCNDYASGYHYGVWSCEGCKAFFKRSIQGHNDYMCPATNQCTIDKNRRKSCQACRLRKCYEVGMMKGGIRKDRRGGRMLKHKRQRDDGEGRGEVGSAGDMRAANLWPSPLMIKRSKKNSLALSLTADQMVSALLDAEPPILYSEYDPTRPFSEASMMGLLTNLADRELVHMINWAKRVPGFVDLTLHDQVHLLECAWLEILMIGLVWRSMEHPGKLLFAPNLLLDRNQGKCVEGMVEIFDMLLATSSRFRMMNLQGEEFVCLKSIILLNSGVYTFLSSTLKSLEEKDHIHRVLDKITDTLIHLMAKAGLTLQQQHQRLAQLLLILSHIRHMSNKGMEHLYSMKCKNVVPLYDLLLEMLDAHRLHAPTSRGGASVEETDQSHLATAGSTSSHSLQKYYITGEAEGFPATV
How it was run: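 Measures ESR1 pathway reporter gain-of-signal in HeLa cells after a 2-hour treatment, detected as fluorescent protein induction by microscopy, DMSO as baseline.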

[3] = target: Bile acid receptor (Homo sapiens) (UniProt Q96RI1); experiment: OT_FXR_FXRSRC1_0480: Odyssey Thera (OT) 8-hour HEK293T Protein-Complementation Assay for Farnesoid X receptor/SRC-1 Co-activator (AID 2283383)
Sequence of Bile acid receptor (Homo sapiens) (Q96RI1 whole entry, looked up, the tested form may be a part): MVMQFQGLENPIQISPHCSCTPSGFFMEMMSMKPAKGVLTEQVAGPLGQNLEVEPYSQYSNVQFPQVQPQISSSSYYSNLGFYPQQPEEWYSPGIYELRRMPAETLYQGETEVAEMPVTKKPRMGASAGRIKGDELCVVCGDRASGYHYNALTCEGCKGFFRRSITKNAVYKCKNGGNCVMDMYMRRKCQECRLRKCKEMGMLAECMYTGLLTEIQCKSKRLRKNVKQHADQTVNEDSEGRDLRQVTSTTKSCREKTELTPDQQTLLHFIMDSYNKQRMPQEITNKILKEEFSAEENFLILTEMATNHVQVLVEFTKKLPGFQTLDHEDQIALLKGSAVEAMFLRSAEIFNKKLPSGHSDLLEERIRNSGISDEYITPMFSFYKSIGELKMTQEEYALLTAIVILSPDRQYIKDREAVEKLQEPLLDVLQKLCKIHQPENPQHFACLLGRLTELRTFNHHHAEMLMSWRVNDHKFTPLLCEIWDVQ
How it was run: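 Co-activator recruitment to FXR was measured in living HEK293T cells, where interaction of the two fused partners restored an active fluorescent reporter. Signal gain after 8 h treatment was referenced to DMSO.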

[4] = target: Bile acid receptor (Homo sapiens) (UniProt Q96RI1); experiment: OT_FXR_FXRSRC1_1440: Odyssey Thera (OT) 24-hour HEK293T Protein-Complementation Assay for Farnesoid X receptor/SRC-1 Co-activator (AID 2283384)
How it was run: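 Cell-based binding reporter: interaction of FXR with SRC-1 brings reporter fragments together, giving a fluorescence signal read 24 h after dosing of HEK293T cells.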

[5] = target: Retinoic acid receptor RXR-alpha (Homo sapiens) (UniProt P19793); experiment: OT_NURR1_NURR1RXRa_0480: Odyssey Thera (OT) 8-hour HEK293T Protein Complementation Assay for Nurr1/retinoid X receptor (RXR) (AID 2283385)
Sequence of Retinoic acid receptor RXR-alpha (Homo sapiens) (P19793 whole entry, looked up, the tested form may be a part): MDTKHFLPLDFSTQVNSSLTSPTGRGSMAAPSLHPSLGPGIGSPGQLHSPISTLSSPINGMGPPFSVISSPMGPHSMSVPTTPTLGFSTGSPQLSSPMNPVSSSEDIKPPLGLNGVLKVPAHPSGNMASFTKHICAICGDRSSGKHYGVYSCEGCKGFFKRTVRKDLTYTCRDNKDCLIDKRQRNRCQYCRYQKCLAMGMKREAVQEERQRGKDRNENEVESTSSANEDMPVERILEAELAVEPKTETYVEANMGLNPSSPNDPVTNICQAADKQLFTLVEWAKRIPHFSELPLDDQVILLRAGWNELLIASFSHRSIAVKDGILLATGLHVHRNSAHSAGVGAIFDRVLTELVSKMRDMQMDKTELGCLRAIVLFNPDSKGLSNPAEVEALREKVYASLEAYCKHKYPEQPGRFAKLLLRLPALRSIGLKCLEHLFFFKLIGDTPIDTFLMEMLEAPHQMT
How it was run: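 Compounds are applied to HEK293T cells carrying Nurr1 and RXRα linked to reporter fragments. After 8 h, fluorescence intensity reports heterodimer formation, with DMSO as baseline.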

[6] = target: Retinoic acid receptor RXR-alpha (Homo sapiens) (UniProt P19793); experiment: OT_NURR1_NURR1RXRa_1440: Odyssey Thera (OT) 24-hour HEK293T Protein Complementation Assay for Nurr1/retinoid X receptor (RXR) (AID 2283386)
How it was run: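 Measured as fluorescence from a reconstituted split reporter, this 24 h HEK293T complementation assay scores compound-induced gain of Nurr1/RXRα association relative to DMSO.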

[7] = target: Peroxisome proliferator-activated receptor gamma (Homo sapiens) (UniProt P37231); experiment: OT_PPARg_PPARgSRC1_0480: Odyssey Thera (OT) 8-hour Protein-Complementation Assay for Peroxisome Proliferator-activated Receptor Gamma / SRC-1 Co-activator (AID 2283387);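 further: nuclear to cytoplasmic split Venus YFP fluorescence ratio reporting PPARg SRC-1 interaction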
Sequence of Peroxisome proliferator-activated receptor gamma (Homo sapiens) (P37231 whole entry, looked up, the tested form may be a part): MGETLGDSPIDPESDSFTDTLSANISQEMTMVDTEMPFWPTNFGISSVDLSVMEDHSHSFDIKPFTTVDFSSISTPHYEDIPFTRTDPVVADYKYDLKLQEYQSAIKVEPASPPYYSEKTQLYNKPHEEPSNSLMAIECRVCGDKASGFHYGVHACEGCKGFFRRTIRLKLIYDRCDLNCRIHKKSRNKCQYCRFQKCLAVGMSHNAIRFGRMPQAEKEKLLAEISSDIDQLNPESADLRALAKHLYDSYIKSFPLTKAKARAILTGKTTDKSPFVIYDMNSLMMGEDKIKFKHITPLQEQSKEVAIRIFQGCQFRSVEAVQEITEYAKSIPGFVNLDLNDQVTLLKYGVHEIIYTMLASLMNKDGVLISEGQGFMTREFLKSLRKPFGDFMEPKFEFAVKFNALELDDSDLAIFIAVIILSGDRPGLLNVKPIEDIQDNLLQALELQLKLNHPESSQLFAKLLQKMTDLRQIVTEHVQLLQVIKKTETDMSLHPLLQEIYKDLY
How it was run: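 Protein-fragment complementation of split Venus YFP reports PPARg/SRC-1 interaction in HEK293T (transfected 48 h before treatment), exposed 8 h. Readout: N/C fluorescence ratio at 488 nm from imaging, Draq5 for segmentation, positive fit relative to DMSO.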

[8] = target: Peroxisome proliferator-activated receptor gamma (Homo sapiens) (UniProt P37231); experiment: OT_PPARg_PPARgSRC1_1440: Odyssey Thera (OT) 24-hour Protein-Complementation Assay for Peroxisome Proliferator-activated Receptor Gamma/ SRC-1 Co-activator (AID 2283388);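 further: nuclear to cytoplasmic ratio of reconstituted Venus YFP fluorescence in fixed imaged cells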
How it was run: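 Readout: nuclear-to-cytoplasmic 488 nm fluorescence ratio, ≥350 cells per image, 8 images per well, after 24 h compound exposure of HEK293T expressing PPARg/SRC-1 split-YFP fusions. Activity fitted in positive direction against DMSO.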

[9] = target: mouse Estrogen Receptor alpha (Era), Esr1 (gene 13982) (UniProt P19785); experiment: NVS_NR_mERa: NovaScreen (NVS) Nuclear Receptor Binding Assay for mouse Estrogen Receptor alpha (Era) (AID 2283378);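 further: hit means loss of bound radioligand signal relative to DMSO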
Sequence of mouse Estrogen Receptor alpha (Era), Esr1 (gene 13982) (P19785 whole entry, looked up): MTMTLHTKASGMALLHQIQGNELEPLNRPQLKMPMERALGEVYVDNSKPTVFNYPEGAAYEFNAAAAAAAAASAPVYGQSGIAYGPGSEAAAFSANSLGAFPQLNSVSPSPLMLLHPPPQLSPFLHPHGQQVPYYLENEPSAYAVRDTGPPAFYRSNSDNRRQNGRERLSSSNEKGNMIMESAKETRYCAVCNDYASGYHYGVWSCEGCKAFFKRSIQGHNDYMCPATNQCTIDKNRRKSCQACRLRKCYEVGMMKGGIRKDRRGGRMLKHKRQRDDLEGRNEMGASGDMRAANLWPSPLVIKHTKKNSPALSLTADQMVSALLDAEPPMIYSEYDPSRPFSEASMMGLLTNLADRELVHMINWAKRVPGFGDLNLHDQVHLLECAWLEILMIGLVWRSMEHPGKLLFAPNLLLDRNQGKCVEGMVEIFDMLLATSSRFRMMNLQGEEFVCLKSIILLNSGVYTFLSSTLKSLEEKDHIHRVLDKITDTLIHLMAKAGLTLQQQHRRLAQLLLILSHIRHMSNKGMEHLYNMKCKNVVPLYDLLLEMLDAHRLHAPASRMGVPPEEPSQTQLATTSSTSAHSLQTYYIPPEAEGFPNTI
How it was run: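 Filter scintillation counts of bound radioligand, measured 18 h post-dose, gave the readout; decreased signal relative to DMSO controls indicated displacement from mouse Era. Primary screen ran in duplicate at 25 uM; active chemicals were retested across concentrations.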

[10] = target: Estrogen receptor (Homo sapiens) (UniProt P03372); experiment: OT_ERa_GFPERaERE_0480: Odyssey Thera (OT) 8-hour HeLa Transcription Induction Assay for Estrogen Receptor (AID 2283381; active means hit-call score of the fitted dose curve at least 0.9, where 1 is the maximum; inactive means score below 0.9)
How it was run: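 Cells (HeLa) receive compound; after 8 h, reporter fluorescence is imaged and quantified by high-content analysis. Gain-of-signal relative to DMSO gives the endpoint.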

[11] = CEETOX_H295R_11DCORT: CeeTox H295R High-throughput Steroidogenesis Assay for 11-Deoxycortisol (11DCORT) (AID 2283432; active means hit-call score of the fitted dose curve at least 0.9, where 1 is the maximum; inactive means score below 0.9;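 on AC50: 11-deoxycortisol secreted into the medium measured by LC-MS/MS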); settings: actives raise or lower the signal
How it was run: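 Human adrenal H295R cells were prestimulated with 10 uM forskolin for 48 h, then exposed to test chemical (0.1% DMSO final) for 48 h. Medium 11-deoxycortisol was quantified by MTBE extraction and HPLC-MS/MS; bidirectional fitting relative to DMSO.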

[12] = CEETOX_H295R_OHPREG: CeeTox H295R High-throughput Steroidogenesis Assay for OH-Pregnenolone (OHPREG) (AID 2283434; active means hit-call score of the fitted dose curve at least 0.9, where 1 is the maximum; inactive means score below 0.9); settings: actives raise or lower the signal
How it was run: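 Human adrenal H295R cells were prestimulated 48 h with 10 uM forskolin, then exposed 48 h to chemical in 0.1% DMSO. Medium 17alpha-hydroxypregnenolone was quantified by HPLC-MS/MS after MTBE extraction; bidirectional fitting versus DMSO baseline.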

[13] = CEETOX_H295R_OHPROG: CeeTox H295R High-throughput Steroidogenesis Assay for OH-Progesterone (OHPROG) (AID 2283435; active means hit-call score of the fitted dose curve at least 0.9, where 1 is the maximum; inactive means score below 0.9;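 on AC50: 17alpha-hydroxyprogesterone secreted into medium measured by HPLC-MS/MS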); settings: actives raise or lower the signal
How it was run: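 Secreted 17alpha-hydroxyprogesterone is read by tandem MS from media of forskolin-primed H295R cells dosed with chemical for 48 h. Activity is fitted in both directions against DMSO baseline; cytotoxic concentrations are re-tested diluted.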

[14] = CEETOX_H295R_CORTIC: CeeTox H295R High-throughput Steroidogenesis Assay for Corticosterone (CORTIC) (AID 2283437; active means hit-call score of the fitted dose curve at least 0.9, where 1 is the maximum; inactive means score below 0.9;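 further: corticosterone secreted into medium quantified by mass spectrometry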); settings: actives raise or lower the signal
How it was run: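 H295R cells were prestimulated 48 h with 10 uM forskolin, then exposed 48 h to test chemical in 0.1% DMSO. Medium corticosterone was MTBE-extracted and quantified by HPLC-MS/MS; bidirectional fit versus DMSO baseline.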

[15] = CEETOX_H295R_CORTISOL: CeeTox H295R High-throughput Steroidogenesis Assay for Cortisol (AID 2283438; active means hit-call score of the fitted dose curve at least 0.9, where 1 is the maximum; inactive means score below 0.9;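 further: cortisol secreted into medium quantified by LC-MS/MS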); settings: actives raise or lower the signal
How it was run: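 Human adrenocortical H295R cells (passage ≤10) received test chemicals for 48 h after forskolin priming. Secreted cortisol was measured by LC-MS/MS.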

[16] = CEETOX_H295R_DOC: CeeTox H295R High-throughput Steroidogenesis Assay for DOC (AID 2283439; active means hit-call score of the fitted dose curve at least 0.9, where 1 is the maximum; inactive means score below 0.9); settings: actives raise or lower the signal
How it was run: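 Secreted DOC was quantified from H295R media by HPLC-MS/MS after 48 h chemical exposure following 48 h forskolin (10 uM) prestimulation. Values were fitted in both directions relative to DMSO, the negative control and baseline.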

[17] = CEETOX_H295R_ESTRADIOL: CeeTox H295R High-throughput Steroidogenesis Assay for Estradiol (AID 2283440; active means hit-call score of the fitted dose curve at least 0.9, where 1 is the maximum; inactive means score below 0.9;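 further: estradiol secreted into medium quantified by LC-MS/MS after dansyl derivatisation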); settings: actives raise or lower the signal
How it was run: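 H295R, 48 h forskolin (10 uM) prestim → 48 h compound, 0.1% DMSO final. Estradiol in medium: MTBE extraction, dansyl chloride derivatization, LC-MS/MS. Fit bidirectional vs DMSO baseline; MTT viability in same wells.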

[18] = CEETOX_H295R_ESTRONE: CeeTox H295R High-throughput Steroidogenesis Assay for Estrone (AID 2283441; active means hit-call score of the fitted dose curve at least 0.9, where 1 is the maximum; inactive means score below 0.9;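 further: estrone secreted into medium measured by LC-MS/MS after dansyl derivatization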); settings: actives raise or lower the signal
How it was run: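 H295R cells; 48 h forskolin (10 uM) prestimulation; 48 h compound exposure, 0.1% DMSO final. Medium estrone: MTBE extraction, dansyl derivatization, HPLC-MS/MS. Bidirectional fit vs DMSO.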

[19] = target: Agonist Androgen Response Element (ARE), AR (gene 367) (UniProt P10275); experiment: OT_AR_ARELUC_AG_1440: Odyssey Thera (OT) 24-hour CHO-K1 Luciferase Assay for Agonist Androgen Response Element (ARE) (AID 2283379)
Sequence of Agonist Androgen Response Element (ARE), AR (gene 367) (P10275 whole entry, looked up): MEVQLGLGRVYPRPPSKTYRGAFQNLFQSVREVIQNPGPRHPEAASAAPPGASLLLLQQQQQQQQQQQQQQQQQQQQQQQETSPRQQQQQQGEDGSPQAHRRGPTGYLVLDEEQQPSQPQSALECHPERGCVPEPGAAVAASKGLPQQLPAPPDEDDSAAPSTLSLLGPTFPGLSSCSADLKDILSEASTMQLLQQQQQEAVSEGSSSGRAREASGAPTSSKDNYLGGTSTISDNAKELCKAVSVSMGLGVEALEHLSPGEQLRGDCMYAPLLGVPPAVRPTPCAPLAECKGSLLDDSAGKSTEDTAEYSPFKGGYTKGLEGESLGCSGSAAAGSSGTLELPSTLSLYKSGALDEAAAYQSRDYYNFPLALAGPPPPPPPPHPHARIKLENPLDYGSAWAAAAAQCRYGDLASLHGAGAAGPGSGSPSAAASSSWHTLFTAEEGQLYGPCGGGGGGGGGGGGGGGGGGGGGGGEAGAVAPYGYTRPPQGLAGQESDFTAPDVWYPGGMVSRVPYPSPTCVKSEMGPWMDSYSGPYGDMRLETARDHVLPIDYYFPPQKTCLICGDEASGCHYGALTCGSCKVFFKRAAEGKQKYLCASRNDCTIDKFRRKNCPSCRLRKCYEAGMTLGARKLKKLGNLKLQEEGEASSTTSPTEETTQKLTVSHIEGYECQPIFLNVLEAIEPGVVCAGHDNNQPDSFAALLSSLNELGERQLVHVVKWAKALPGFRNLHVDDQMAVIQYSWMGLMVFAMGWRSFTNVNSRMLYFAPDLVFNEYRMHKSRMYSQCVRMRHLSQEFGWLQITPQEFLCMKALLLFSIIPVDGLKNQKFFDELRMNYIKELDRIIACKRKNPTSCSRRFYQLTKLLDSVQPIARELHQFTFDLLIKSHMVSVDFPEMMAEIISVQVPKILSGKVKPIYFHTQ
How it was run: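 Seed CHO-K1 cells; dose compounds for 24 h; add D-luciferin plus ATP in PBS; read luminescence. Signal increase relative to vehicle defines agonist activity, with at least 3 replicate wells per sample.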

[20] = CEETOX_H295R_ANDR: CeeTox H295R High-throughput Steroidogenesis Assay for Androstenedione (ANDR) (AID 2283436; active means hit-call score of the fitted dose curve at least 0.9, where 1 is the maximum; inactive means score below 0.9); settings: actives raise or lower the signal
How it was run: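 H295R human adrenal cells (passages ≤10) were exposed to test chemicals for 48 h; androstenedione in medium was MTBE-extracted and quantified by HPLC-MS/MS against a 7-point standard curve. Bidirectional fitting used DMSO as baseline.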

Measured: AC50

CCCCOCN(C(=O)CCl)c1c(CC)cccc1CC
active: [3] 50 µM | [4] 75.1 µM | [6] 76.8 µM
inactive: [1] | [2] | [5] | [6] | [7] | [8]

OC(c1ccc(Cl)cc1)(c1ccc(Cl)cc1)C(Cl)(Cl)Cl
active: [1] 12.3 µM
inactive: [9] | [10] | [7] | [8]

Nc1c(Cl)c(Cl)nc(C(=O)O)c1Cl
inactive: [1] | [10] | [2] | [5] | [6] | [7] | [8]

Clc1nc(Cl)nc(Nc2ccccc2Cl)n1
active: [16] 2.71 µM
not listed: [2] | [3] | [4] | [9] | [19] | [20]
inactive: all other assays above

COc1cc(Cl)c(OC)cc1Cl
not listed: [3] | [4] | [9] | [19] | [20]
inactive: all other assays above

C=C(C)CN(CC)c1c([N+](=O)[O-])cc(C(F)(F)F)cc1[N+](=O)[O-]
inactive: [1] | [10] | [5] | [6] | [7] | [8]
active: [2] 12.1 µM

CCCCC(O)(Cn1cncn1)c1ccc(Cl)cc1Cl (centres undefined)
active: [2] 77.5 µM | [4] 34.9 µM
inactive: [19] | [1] | [10] | [3] | [7] | [8]

Cc1c(COC(=O)[C@@H]2[C@H](/C=C(\Cl)C(F)(F)F)C2(C)C)cccc1-c1ccccc1
not listed: [9] | [10] | [11] | [14] | [15] | [16] | [19] | [20]
inactive: all other assays above

COCc1cnc(C2=NC(C)(C(C)C)C(=O)N2)c(C(=O)O)c1 (centres undefined)
not listed: [3] | [9]
inactive: all other assays above

CS(=O)(=O)c1cc(C(F)(F)F)ccc1C(=O)c1cnoc1C1CC1
inactive: [1] | [2] | [5] | [6] | [7] | [8]

CC(C)N1C(=O)N(c2ccccc2)CSC1=NC(C)(C)C
inactive: [10] | [5] | [6] | [7] | [8]
active: [1] 27.7 µM | [5] 74.4 µM | [6] 80.8 µM

CC(C)Oc1cccc(NC(=O)c2ccccc2C(F)(F)F)c1
active: [11] 28.9 µM | [13] 13.7 µM | [15] 37.5 µM | [16] 7.26 µM
not listed: [2] | [3] | [4] | [9] | [19] | [20]
inactive: all other assays above

CCC(C)n1c(=O)[nH]c(C)c(Br)c1=O (centres undefined)
not listed: [2] | [9] | [11] | [14] | [15] | [16] | [19] | [20]
inactive: all other assays above

CC1(C)CCC(=Cc2ccc(Cl)cc2)C1(O)Cn1cncn1 (centres undefined)
active: [15] 5 µM | [16] 1.59 µM
not listed: [3] | [4] | [5]
inactive: all other assays above

Cc1ccc(N=CN(C)C=Nc2ccc(C)cc2C)c(C)c1
active: [5] 50 µM | [6] 80.8 µM and 31.9 µM
inactive: [1] | [10] | [2] | [7] | [8]
